Experimental data from PubChem BioAssay (Tox21).
Unmarked numbers belong to inactive results. Active and inactive are the calls of the source. Calls follow the shape of the dose curve; as a rule, active = well fitted curve in the direction sought with a large enough effect in the repeat runs; inconclusive = weak or mixed curves; inactive = flat fitted curve, though single readings scatter.

experiment: qHTS assay to test for compound auto fluorescence at 535 nm (green) in HEK293 cell free culture (AID 720682); conditions: cell-free medium, green autofluorescence 485/535 nm, stronger effect = higher value; series mostly up to 91.3 µM
Excerpt: U.S. Tox21 Program National Center for Advancing Translational Sciences [NCATS] NIH Chemical Genomics Center [NCGC] U.S. Environmental Protection Agency [EPA] National Institutes of Environmental Health Sciences [NIEHS] National Toxicology Program [NTP] U.S. Food and Drug Administration [FDA] Tox21 Assay Overview: Compound auto fluorescence often interferes with screening of the compound library against various biological targets and signaling pathways. Some of these compounds may have fluorophoric properties. Such properties may interfere with the assay outputs resulting in false positives and/or negatives. To decrease such complications and ensure the compound activities are relevant in terms of biological response, the Tox21 10K compound library was screened for auto fluorescence. From the fluorophores used as reporter signals in our screening assays, the auto fluorescence equivalencies of compounds against three fluorophores have been evaluated: Triamterene, Fluorescein and Rose Bengal sodium for blue, green and red fluorescence, respectively. The fluorescence intensities were measured using Excitation/Emission wavelengths at 405/460nm, 485/535nm and 540/590nm for blue, green and red labels, respectively. This assay includes the green fluorescence data.
Tox21 Assay Protocol Summary: 5 uL of culture medium (DMEM containing 10% FBS) per well was dispensed into black wall/clear bottom 1536-well plates using a Multidrop Combi Dispenser (ThermoFisher Scientific, Waltham, MA). After 23 nL compound or DMSO vehicle was transferred into assay plate by a pintool work station (Kalypsys, San Diego, CA), fluorescence intensities in the assay plates were measured by an Envision (PerkinElmer, Shelton, CT) plate reader using three labels for measuring blue, green and red fluorescence at […] 460, 535 and 590nm respectively.
% is scaled to controls: 0 for no effect and ±100 for the full control effect.

| Compound | outcome | activity change |
| --- | --- | --- |
| ON(Cc1ccccc1)Cc1ccccc1 | inactive | – |
| CCN(Cc1cccc(S(=O)(=O)O)c1)c1ccc(C(=C2C=CC(=[N+](CC)Cc3cccc(S(=O)(=O)[O-])c3)C=C2)c2ccccc2)cc1 | inactive | – |
| COc1cc2ncnc(Nc3ccc(F)c(Cl)c3)c2cc1OCCCN1CCOCC1 | inactive | – |
| OC/C(Br)=C(\Br)CO | inactive | – |
| Cc1ccccc1N1C(=O)c2cc(S(N)(=O)=O)c(Cl)cc2NC1C (stereo not given) | inactive | – |
| CCOC(=O)[C@@H](C)Oc1ccc(Oc2nc3ccc(Cl)cc3o2)cc1 | inactive | – |
| Cc1ccnc2ccccc12 | inactive | – |
| CCOC(=O)/C=C/C(=O)O | inactive | – |
| CC1(C)C(=O)N(Br)C(=O)N1Cl | inactive | – |
| C=CCCCCCCCCCCCCCCCC | – | -0.098% [at 3.72 µM] |
| CCC(C)(C)C1CCC(O)CC1 (stereo not given) | inactive | – |
| CC1=C(C=O)C(C)(C)CCC1 | inactive | – |
| CCCCCCCCCCOS(=O)(=O)O | inactive | – |
| COc1ccc(CCC(=O)c2c(O)cc(O[C@@H]3O[C@H](CO)[C@@H](O)[C@H](O)[C@H]3O[C@@H]3O[C@@H](C)[C@H](O)[C@@H](O)[C@H]3O)cc2O)cc1O | inactive | – |
| O=C(CCC1CCN(Cc2ccccc2)CC1)c1ccc2c(c1)NCCCC2 | inactive | – |
| O=C(C(=O)c1ccccc1)c1ccccc1 | inactive | – |
| C[N+](C)(C)CCOC(N)=O | inactive | – |
| Cc1nc2ccccc2s1 | inactive | – |
| O=C(/C=C/c1ccccc1)OCCCc1ccccc1 | inactive | – |
| CC(C)CCCCCOC(=O)CCCCC(=O)OCCCCCC(C)C | inactive | – |

| Compound | outcome | activity change |
| --- | --- | --- |
| CC(=O)Nc1ccccc1C | inactive | – |
| C1COCO1 | inactive | – |
| Cc1cc(OI)c(C(C)C)cc1-c1cc(C(C)C)c(OI)cc1C | inactive | – |
| CC1(C)O[C@@H]2C[C@H]3[C@@H]4CCC5=CC(=O)C=C[C@]5(C)[C@H]4[C@@H](O)C[C@]3(C)[C@]2(C(=O)CO)O1 | inactive | – |
| O=C(CCCCCCCCC#CI)Oc1ccccc1 | inactive | – |
| CCCCC(=O)O[C@]1(C(=O)CO)CC[C@H]2[C@@H]3CCC4=CC(=O)CC[C@]4(C)[C@H]3[C@@H](O)C[C@@]21C | inactive | – |
| CSc1ccc(Oc2ccc(S(N)(=O)=O)cc2CN(C)C)cc1C | inactive | – |
| O=C(Nc1ccc([N+](=O)[O-])cc1)Nc1ccc([N+](=O)[O-])cc1 | inactive | – |
| CCCOC(=O)c1ccc(C(=O)OCCC)nc1 | inactive | – |
| CCCCN(CCCC)CCCOC(=O)c1ccc(N)cc1 | – | -0.0464% [at 18.6 µM] |
| O=Cc1c(Cl)cccc1Cl | inactive | – |
| CCCCCCCCCOC(C)=O | inactive | – |
| CCOC(=O)CC(=O)C(=O)OCC | inactive | – |
| N#C/C(=C1\SCC(c2ccccc2Cl)S1)n1ccnc1 (stereo not given) | inactive | – |
| CC(=O)[C@H]1CC[C@H]2[C@@H]3C=CC4=CC(=O)CC[C@@]4(C)[C@@H]3CC[C@]12C | – | -0.278% [at 18.6 µM] |
| CCOC(=O)c1ccccc1C | inactive | – |
| O=C(O)c1cccc(O)c1 | inactive | – |
| Nc1ccc(C(=O)OCCCOC(=O)c2ccc(N)cc2)cc1 | inactive | – |
| O=C1NCCN1 | inactive | – |
| COCc1c(C(C)C)nc(C(C)C)c(/C=C/[C@@H](O)C[C@@H](O)CC(=O)O)c1-c1ccc(F)cc1 | inactive | – |
